Several values for one entry are separate records, joined by “and”; a condition that tells them apart may be missing. Equal values may be shown once. Results filed as inconclusive are left out. Activity calls are given as the source filed them. Unless noted, the call rests on the fitted dose curve; in most records, active means well fitted curve in the direction sought with a large enough effect; inconclusive means small, poorly fitted or top-dose-only effect, or another doubt; inactive means no such curve, though single readings can be large; an effect the other way counts as inactive or inconclusive.
Columns and labels:
[1] = target: Cellular tumor antigen p53 (Homo sapiens) (UniProt P04637); assay: Primary qHTS for small molecule compounds that upregulate eGFP-tagged delta133p53alpha (in N-terminal) cells. (AID 2060322); conditions: NCI-H358 eGFP-delta133p53alpha fluorescence, 24 h; activation: stronger effect = higher value;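 further: cells pre-induced with doxycycline then dosed without doxycycline; series mostly up to about 56 µM; 0% = DMSO vehicle and 100% = reference activator; nearly all actives have a fitted effect of over 75% in size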
Cellular tumor antigen p53 (Homo sapiens), sequence (P04637 whole entry, looked up): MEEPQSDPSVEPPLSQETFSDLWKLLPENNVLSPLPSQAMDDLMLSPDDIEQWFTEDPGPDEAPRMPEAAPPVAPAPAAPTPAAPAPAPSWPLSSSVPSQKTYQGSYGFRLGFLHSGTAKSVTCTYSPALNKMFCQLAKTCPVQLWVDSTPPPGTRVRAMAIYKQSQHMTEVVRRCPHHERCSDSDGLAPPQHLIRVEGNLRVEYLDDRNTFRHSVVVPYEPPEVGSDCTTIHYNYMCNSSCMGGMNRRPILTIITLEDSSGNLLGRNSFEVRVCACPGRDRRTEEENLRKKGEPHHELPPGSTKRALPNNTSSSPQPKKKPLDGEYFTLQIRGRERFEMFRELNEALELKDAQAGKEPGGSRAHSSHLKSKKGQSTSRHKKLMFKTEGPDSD
Summary of the method: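 NCI-H358 cells pre-induced 24 h with 10 ng/ml doxycycline for eGFP-delta133p53alpha, plated dox-free and exposed 24 h at 37C to titrated compounds. Fixed, Hoechst-stained; gated GFP peak intensity by laser scanning cytometry, normalized to DMSO (0%) and 57.5 uM 5-azacytidine (100%).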

[2] = target: Cellular tumor antigen p53 (Homo sapiens) (UniProt P04637); assay: Primary qHTS for small molecule compounds that upregulate eGFP-tagged delta133p53alpha (in C-terminal) cells. (AID 2060324);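 further: 0% = DMSO wells and 100% = 57.5 µM 5-azacytidine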
Summary of the method: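 Concentration-response screen: compounds titrated onto pre-induced NCI-H358 D133p53a-eGFP cells, incubated one day, fixed with 3.5% PFA. Per-cell GFP peak intensity was gated, then normalized against intraplate controls.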

[3] = target: Aldehyde dehydrogenase, mitochondrial (Homo sapiens) (UniProt P05091); assay: qHTS for Inhibitors of the Aldehyde Dehydrogenase Family (ALDH2) Validation screens (AID 2061302; active means well fitted inhibition curve with a large enough effect; title and protocol of this record describe different tests;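 further: plate controls were DMSO vehicle for no effect and maximal DPI positive control response for full effect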)
[4] = target: Retinaldehyde dehydrogenase 3 (Homo sapiens) (UniProt P47895); assay: qHTS for Inhibitors of the Aldehyde Dehydrogenase Family (ALDH1A3) Validation screen (AID 2061312); further: on the % scale 0 is the no-effect control and ±100 the full control effect; nearly all actives have a fitted effect of over 45% in size

O[Si](CCCN1CCCCC1)(c1ccc(F)cc1)C1CCCCC1 (stereo not given)
inactive: activation [1] -77.2% | Potency [2] | Potency [3] | Potency [4]

COc1ccc(CCn2nnnc2C2(c3ccc(C)cc3)CC2)cc1
inactive: activation [1] -20.3% | Potency [2] | Potency [3] | Potency [4]

NC1C=CC=C(C(=O)O)C1 (stereo not given)
inactive: activation [1] -22% | Potency [2] | Potency [3] | Potency [4]

O=C1NC(=O)[C@@]2(CCOc3ccc(F)cc32)N1
inactive: activation [1] -3.95% and 3.53% | Potency [2] | Potency [3] | Potency [4]

NCCCCN
inactive: activation [1] 16% | Potency [2] | Potency [3] | Potency [4]

CCCCCN(CCCCC)C(=O)C(CCC(=O)O)NC(=O)c1ccc(Cl)c(Cl)c1 (stereo not given)
inactive: activation [1] 13% and -3% | Potency [2] | Potency [3] | Potency [4]

CCCNC(C)C(=O)Nc1ccccc1C (stereo not given)
inactive: activation [1] -9.21% and 30.8% | Potency [2] | Potency [3] | Potency [4]

NCC1OC(O[C@H]2[C@H](O)[C@@H](OC3C(O)C(N)CC(N)C3OC3OC(CO)C(O)C(O)C3N)O[C@@H]2CO)C(N)C(O)C1O (stereo not given in full)
inactive: activation [1] 6.76% | Potency [2] | Potency [3] | Potency [4]

Cc1nc2sccn2c(=O)c1CCN1CCC(=C(c2ccc(F)cc2)c2ccc(F)cc2)CC1
inactive: activation [1] -20.9% and -40.8% | Potency [2] | Potency [3] | Potency [4]

C[C@H](Cc1ccccc1)Nc1ncnc2c1ncn2[C@@H]1O[C@H](CO)[C@@H](O)[C@H]1O
inactive: activation [1] -29.5% | Potency [2] | Potency [3] | Potency [4]

O=C(O)c1cc([N+](=O)[O-])ccc1NCCCc1ccccc1
inactive: activation [1] -7.19% | Potency [2] | Potency [3] | Potency [4]

CC(=O)SCC[N+](C)(C)C
inactive: activation [1] -8.68% | Potency [2] | Potency [3] | Potency [4]

O=C(O)CC1CCCc2ccccc2C1O (stereo not given)
inactive: activation [1] 5.92% | Potency [2] | Potency [3] | Potency [4]

Nc1cc(=O)[nH]c(N)n1
inactive: activation [1] -34.3% and -22.6% | Potency [2] | Potency [3] | Potency [4]

CC(=O)OCC1=C(C(=O)O)N2C(=O)[C@@H](NC(=O)Cc3cccs3)[C@H]2SC1
inactive: activation [1] 27.7% and 1.09% | Potency [2] | Potency [3] | Potency [4]

O=C(O)c1cc2cc(Cc3cccnc3)ccc2o1
inactive: activation [1] 19.6% | Potency [2] | Potency [3] | Potency [4]

CN(C)C(=O)Oc1cccc([N+](C)(C)C)c1
inactive: activation [1] -10.7% and -13.7% | Potency [2] | Potency [3] | Potency [4]

COCCc1ccc(OCC(O)CNC(C)C)cc1 (stereo not given)
inactive: activation [1] 4.18% and 10.1% | Potency [2] | Potency [3] | Potency [4]

COC(=O)C(C)(N)Cc1ccc(O)cc1 (stereo not given)
inactive: activation [1] -5.7% | Potency [2] | Potency [3] | Potency [4]

CCN(CC)CCCCCCCCOC(=O)c1cc(OC)c(OC)c(OC)c1
inactive: activation [1] -40.3% | Potency [2] | Potency [3] | Potency [4]

COc1ccc(C(=O)NCc2cccnc2)cc1C(=O)NCc1cccnc1
inactive: activation [1] -12.6% | Potency [2] | Potency [3] | Potency [4]

CC(=O)N[C@@H](Cc1c[nH]c2ccccc12)C(=O)OCc1cc(C(F)(F)F)cc(C(F)(F)F)c1
inactive: activation [1] -29.2% | Potency [2] | Potency [3] | Potency [4]

CNc1ncnc2c1ncn2[C@H]1C[C@H](OP(=O)(O)O)[C@@H](COP(=O)(O)O)O1
inactive: activation [1] 3.4% | Potency [2] | Potency [3] | Potency [4]

CCOC(=O)N1CCC(=C2c3ccc(Cl)cc3CCc3cccnc32)CC1
inactive: activation [1] 20.9% and 5.49% | Potency [2] | Potency [3] | Potency [4]

OCC1O[C@H](O)C(Cl)C(O)C1O (stereo not given in full)
inactive: activation [1] -8.54% | Potency [2] | Potency [3] | Potency [4]

N[C@H](C(=O)O)[C@H]1C[C@@H]1C(=O)O
inactive: activation [1] 6.82% | Potency [2] | Potency [3] | Potency [4]

O=C(O)c1ccccc1Nc1ccccc1
inactive: activation [1] -8.85% | Potency [2] | Potency [3] | Potency [4]

NC(N)=N[C@@H](CCC(=O)O)C(=O)O
inactive: activation [1] -4.46% | Potency [2] | Potency [3] | Potency [4]

Nc1ccn([C@H]2CC[C@@H](CO)O2)c(=O)n1
inactive: activation [1] 32.8% and -1.67% and -29% | Potency [2] | Potency [3] | Potency [4]

COc1ccc2c(c1)CCC1C2CC[C@@]2(C)C1CC[C@@H]2NCCCCCCN1C(=O)CCC1=O (stereo not given in full)
inactive: activation [1] 10.7% | Potency [2] | Potency [3] | Potency [4]

Source: PubChem BioAssay (NCATS)
